Experimental findings from PubChem BioAssay (NCI) are described below.

Test [1] can be described thus: NCI Yeast Anticancer Drug Screen. Data for the rad50 strain (AID 155).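 Further: 0% = growth of vehicle-only cultures of the same strain.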 To be noted: S. cerevisiae rad50 strain growth inhibition; at 50.0 µM; active compounds read high. The procedure, abridged:
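Inhibition values express reduced yeast growth in compound-treated cultures relative to vehicle-treated controls.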

The nature of test [2]: NCI Yeast Anticancer Drug Screen. Data for the mec2-1 strain (AID 157). To be noted: S. cerevisiae mec2-1 strain, at 50.0 µM, active compounds read high. In a few lines: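 Compounds were applied to mec2-1 yeast cells. Their growth was then compared with that of vehicle-treated cultures to give growth inhibition.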
Test [3] is described as follows: NCI Yeast Anticancer Drug Screen. Data for the sgs1 mgt1 strain (AID 161).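 Further: 0% = growth of cultures given vehicle only.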 The following applies: S. cerevisiae sgs1 mgt1 strain, at 50.0 µM, active compounds read high. In a few lines:
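Yeast cells carrying a defined DNA-repair defect were exposed to test compounds. Growth inhibition was measured relative to vehicle-treated controls.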

A short description of test [4]: NCI Yeast Anticancer Drug Screen. Data for the cln2 rad14 strain (AID 165).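 Further: 0% = growth equal to vehicle treated cultures.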 To be noted: S. cerevisiae cln2 rad14 strain, at 50.0 µM, active compounds read high. In a few lines:
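Strain: cln2 rad14 yeast, altered in cell cycle control and DNA damage repair. Read-out: growth inhibition vs vehicle.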

Test [5] is described as follows: NCI Yeast Anticancer Drug Screen. Data for the bub3 strain (AID 167). To be noted: S. cerevisiae bub3 mutant strain, at 50.0 µM, active compounds read high. The procedure, abridged: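 Steps: expose the mutant yeast strain to compound; grow alongside vehicle-treated cultures; measure growth; express inhibition against the vehicle cultures.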
Test [6] can be described thus: NCI Yeast Anticancer Drug Screen. Data for the mlh1 rad18 strain (AID 175). To be noted: S. cerevisiae mlh1 rad18 strain growth inhibition; at 50.0 µM; active compounds read high. In a few lines: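 A repair-deficient yeast strain is exposed to test compound, and growth is scored relative to vehicle-treated controls.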

Compounds without any hit were thinned out: in the full panel of roughly 79,000, 15% have a hit. Values without a mark were called inactive. Activity calls are given as the source filed them. No stated cut-off is given here; in the data, active means growth inhibition above about 70%; inactive means the rest.

For `O=C1CC(O)(c2ccccc2)C(c2ccccc2)=C1c1ccccc1` (stereo unspecified), the growth inhibition was 29.8% in test [1]; 21.4% in test [2]; 14.3% in test [3]; 32.7% in test [4]; -2.15% in test [5]; 36.8% in test [6].
For the molecule `CCN(CC)CCC1CC/C(=C\c2ccc(OC)cc2)C1=O` (stereo unspecified), the growth inhibition in test [1] was 18.3%; in test [2], -4.35%; in test [3] it was 27.9%; in test [4], 21.1%; in test [5] it was -2.45%; in test [6], 21.9%.
Consider `CC1=C(C(=O)Nc2ccc(C)cc2)C(c2cccc([N+](=O)[O-])c2)C(C(=O)Nc2ccc(C)cc2)=C(C)N1`, for which the growth inhibition in test [1] was 14.9%; in test [2], 24.3%; in test [3], 22.5%; in test [4], 13.8%; in test [5], 41%; in test [6], 4.35%.
In the case of `CC1CCCCC1(C)O` (stereo unspecified), the growth inhibition in test [1] is 23.9%; in test [2], 34.6%; in test [3], -19.4%; in test [4] it was 1.75%; in test [5], 9%; in test [6] it was 11.4%.
Consider `CCCS(CCC)=NS(=O)(=O)c1ccc(C)cc1`, for which the growth inhibition was -6.75% in test [1]; -0.7% in test [2]; 0.6% in test [3]; -0.8% in test [4]; 11.6% in test [5]; -9.65% in test [6].
Take `Cc1ccc(C(=O)OCC2OC(Cl)CC2OC(=O)c2ccc(C)cc2)cc1` (stereo unspecified): the growth inhibition in test [1] is 22.6%; in test [2], -13.7%; in test [3] it was 26.8%; in test [4], -36%; in test [5] it was 2.85%; in test [6], -8.3%.
In the case of `COc1cccc(NCC(=O)Nn2c(-c3ccccc3)nc3ccccc3c2=O)c1`, the growth inhibition was -37.5% in test [1]; -40.8% in test [2]; -27.2% in test [3]; -3.05% in test [4]; 5% in test [5]; -23% in test [6].
Take `NCCCNCCCCNC(=O)C(O)NC(=O)CC(O)CCCCN=C(N)N` (stereo unspecified): the growth inhibition was -1.45% in test [1]; -0.6% in test [2]; -22.7% in test [3]; 16.8% in test [4]; -2.85% in test [5]; -24.1% in test [6].
`CSCNC(=O)Nc1ccccc1`: the growth inhibition in test [1] was 30.4%; in test [2], 33.9%; in test [3] it was 19.1%; in test [4], 0.25%; in test [5] it was 15%; in test [6] it was 8.9%.
For `CCCCCCC#CC(=O)O`, the growth inhibition in test [1] is 7.8%; in test [2], -3.6%; in test [3], 0.5%; in test [4], 16.1%; in test [5] it was -4.3%; in test [6], 30.4%.
For the molecule `O=COCc1ccc(Cl)cc1Cl`, the growth inhibition is 16.9% in test [1]; -2.75% in test [2]; -5.65% in test [3]; 5% in test [4]; -1.35% in test [5]; -11.7% in test [6].
As for `C=CCN(N=O)C(=O)N(CCC)CCCC(NC(C)=O)C(=O)NCc1ccccc1` (stereo unspecified), the growth inhibition in test [1] is -3.2%; in test [2], -27.2%; in test [3], -14.4%; in test [4], 22.6%; in test [5] it was 2.9%; in test [6] it was -14.2%.
In the case of `CCCCCC(=O)OC[n+]1ccc2c(C)c3[nH]c4ccc(OC)cc4c3c(C)c2c1`, the growth inhibition was 87.8% (active) in test [1]; 91.8% (active) in test [2]; 90.2% (active) in test [3]; 89.3% (active) in test [4]; 87.1% (active) in test [5]; 91.5% (active) in test [6].
As for `Cc1ccc(Br)cc1C(=O)O`, the growth inhibition was 20.8% in test [1]; 2.25% in test [2]; 15.2% in test [3]; 13.8% in test [4]; -6.1% in test [5]; 15.4% in test [6].
`CSc1nc2nc(C)[nH]c2c(=O)[nH]1`: the growth inhibition is 9.8% in test [1]; 5.45% in test [2]; -4.45% in test [3]; 41% in test [4]; 9.8% in test [5]; 7.6% in test [6].
Turning to `NC(=S)NO`, the growth inhibition in test [1] was -1.85%; in test [2], -3.8%; in test [3], 2.35%; in test [4], 22.6%; in test [5] it was 8%; in test [6] it was -19.9%.
On to `C/C(N=NC(=S)N1CCCCC1)=C1\C=CC=CN1O`, for which the growth inhibition in test [1] is 10.8%; in test [2], -6.8%; in test [3], 53.8%; in test [4] it was 97.8% (active); in test [5], 43.2%; in test [6], 22.1%.
`OC1=CC(=S)NC2CCCCC12` (stereo unspecified): the growth inhibition in test [1] is 32.2%; in test [2], 18.2%; in test [3], 45%; in test [4], 35.9%; in test [5], 29.4%; in test [6], 49.8%.
Turning to `O=C(/C=C/c1ccccc1Cl)c1ccc(Cl)c(Cl)c1`, the growth inhibition was 28.7% in test [1]; 0.2% in test [2]; 2.1% in test [3]; 12% in test [4]; 15.4% in test [5]; 29.4% in test [6].
As for `NC(=O)C(Cl)=C(Cl)Cl`, the growth inhibition was 2.85% in test [1]; 10.4% in test [2]; -2% in test [3]; -4.75% in test [4]; -4.8% in test [5]; 1.65% in test [6].
In the case of `COc1ccc(/C=N/n2cnc3c(c2=O)SC(=C(C#N)C#N)N3c2ccccc2)cc1`, the growth inhibition in test [1] is -5.4%; in test [2], -35.5%; in test [3], -15.6%; in test [4], -16.1%; in test [5], -19.5%; in test [6] it was -41%.
